Compound activity (PubChem)
FBPA coupling cs: coupling enzyme interference in Giardia aldolase counter-screen; coupling enzyme system counterscreen, AmpLite Red fluorescence; activity change, negative = inhibition, % at 58.2 µM, hits read low; actives 0.67% (n = 290,000); in the data active = activity change below about -30%
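Coupling enzymes only (glyceraldehyde-3-phosphate) + compound, at 57.5 uM final, 10 min RT; add substrate/coupling/AmpLite Red mix, 20 min RT; fluorescence ex 525/em 598 nm. Actives flag coupling-system interference.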
Tau FP inhib: blocks human tau fibril formation measured by polarization | actives 0.39% (n = 280,000) | Potency, µM (titrated, usually from 57.7 µM), for the others: at the top dose activity, negative = inhibition, hits mostly inhibitors | K18 P301L tau heparin fibrillization, Alexa594 FP, 6 h; note: potency is the fitted concentration of half-maximal effect; nearly all actives have a fitted effect of over 55% in size
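Human tau K18 […] P301L fragment, 15 uM unlabeled plus 0.24 uM Alexa 594-labeled tau (final), with compound and 20 uM heparin in 100 mM sodium acetate pH 7; 6 hr at 37 C, then Alexa 594 FP read.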
Tau ThT inhib: tau fibrillization inhibition (ThT binding) | P10636 | Potency, µM (series often up to 57.4 µM), for the others: top-dose activity, negative = inhibition, usual class: inhibitors | recombinant tau K18 P301L, heparin-induced fibrillization, ThT fluorescence | actives 2.1% (n = 270,000) | AID 1460; note: potency is the fitted concentration of half-maximal effect; nearly all actives have a fitted effect of over 55% in size
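K18 P301L tau (15 uM + 0.24 uM Alexa 594-tagged), heparin 20 uM, NaOAc pH 7, 6 h 37 C; ThT 30 uM, 1 h RT, ex 450/em 510 nm.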
Tau fluor counter: counter-screen for tau fibril formation inhibitors | actives 0.93% (n = 280,000) | AID 1463 | Potency, µM (top dose mostly 57.7 µM), without a hit: at the top dose activity change, negative = decrease | tau K18 P301L Alexa594 fluorescence, heparin fibrillization; note: potency is the fitted concentration of half-maximal effect; nearly all actives have a fitted effect of over 55% in size
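Human tau K18 P301L (15 uM unlabeled, 0.24 uM Alexa 594-labeled) in 100 mM sodium acetate pH 7 with 20 uM heparin, 6 hr at 37 C. ThT 30 uM added, 1 hr ambient; Alexa 594 FP and total fluorescence read at 555/632 nm.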
USP1 inh: inhibitors of human USP1/UAF1 deubiquitinase | recombinant USP1/UAF1, Ub-Rhodamine cleavage fluorescence | O94782 | Potency, µM (doses to about 57.1 µM), inactives show at the highest dose activity change, negative = inhibition, hits mostly inhibitors | actives 0.23% (n = 390,000) | AID 743255; note: potency is the fitted concentration of half-maximal effect; nearly all actives have a fitted effect of over 60% in size
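USP1/UAF1 complex (1 nM) preincubated 15 min at room temperature with compound, then Ub-Rho substrate (150 nM final) added. Kinetic fluorescence at 480/540 nm over 6 reads at 60 s intervals; 50 mM HEPES pH 7.8, 0.5 mM EDTA, 0.1 mg/ml BSA, 1 mM TCEP, 0.01% Tween-20.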
* hit, by the source's call; ? = inconclusive; . = not tested or not shown; [ ] = remark or other dose. Most compounds without a hit are left out; they make up all but 2.3% or so of the library. Unless noted, calls come from the whole dose curve; as a rule, active = well fitted curve in the direction sought with a large enough effect; inconclusive = small, poorly fitted or top-dose-only effect, or another doubt; inactive = no such curve, though single readings can be large; an effect the other way counts as inactive or inconclusive. % is set by controls: 0 for no effect and ±100 for the full control effect.

SMILES	FBPA coupling cs	Tau FP inhib	Tau ThT inhib	Tau fluor counter	USP1 inh
COc1cc(NC(=O)C2CCN(c3nnc(C)c4c(C)n(-c5ccccc5)nc34)CC2)cc(OC)c1	.	9%	-11%	-16%	-9%
COc1cc(/C=C2\SC(c3ccc(C)cc3)=NC2=O)cc(OC)c1O	-8	?	5µM*	?	?
O=C1C2Cc3c([nH]c4ccccc34)C(c3ccccc3)N2C(=O)C2Cc3c([nH]c4ccccc34)C(c3ccccc3)N12 (centres undefined)	0	-3%[11.6 µM]	-4%[11.5 µM]	-2%[11.6 µM]	.
O=C(Cn1cc(/C=N/NC(=O)c2ccccc2Br)c2ccccc21)Nc1ccc(F)cc1	0	-7%	-14%	16µM*[quencher]	-4%
CN(C(=O)OC(C)(C)C)[C@H](Cc1ccccc1)C(=O)N[C@H]1CCCCNC1=O	.	.	.	.	-24%
CN(Cc1ccccc1)c1ccc(-c2nc(-c3ccco3)no2)cc1[N+](=O)[O-]	.	-5%	-4%	-17%	-18%
Cc1cccc(OCCNc2cc(N3CCOCC3)ccc2[N+](=O)[O-])c1	-2	-3%	7.9µM*	?	-5%
O=C(O)c1ccc(Cl)cc1Nc1nc2cc(Cl)ccc2o1	7	.	.	.	?
CCC(C)n1ncn(-c2ccc(N3CCN(c4ccc(OCC5COC(Cn6cncn6)(c6ccc(Cl)cc6Cl)O5)cc4)CC3)cc2)c1=O (centres undefined)	-1	-7%	1.4µM*	?	-20%
O=C1C=C(NCCO)C(=O)c2cnccc21	-17	-10%	?	-15%	.
N#Cc1cccc(NC(=O)COC(=O)c2ccccc2Sc2ccccc2C#N)c1	0	16µM*	14%	?	-6%
CCCCN(C(=O)CN1C(=O)C2CCCCC2C1=O)c1c(N)n(CCCC)c(=O)[nH]c1=O (centres undefined)	.	.	.	.	-11%
Cc1c(C)[n+](=O)c2c(n1[O-])C(Br)CCC2Br (centres undefined)	1	-11%	?	-12%	-10%
CCOCCCNC(=O)c1c[nH]c2ccc(S(=O)(=O)Nc3cccc(Cl)c3C)cc2c1=O	.	?	1%	?	-12%
CC(C)=NO[C@@H](C)c1cn([C@H](CO)Cc2ccccc2)nn1	2	6%[11.6 µM]	0%[11.5 µM]	0%[11.6 µM]	.
COc1ccccc1N1CCN(c2ccc(=O)n(CC(=O)Nc3ccc(F)c(F)c3)n2)CC1	.	3%	-11%	-30%	-25%
COc1ccc2oc(=O)c(C(=O)NCCc3c(C)[nH]c4c(C)cccc34)cc2c1	.	11%	?	16µM*[quencher]	-27%
COc1cccc(CNC(=O)C2CCN(S(=O)(=O)c3c(C)noc3/C=C/c3cccs3)CC2)c1	.	-4%	5%	-23%	-11%
Cc1cc(-c2ccco2)n(-c2ccccc2)n1	-6	?	32µM*	-14%	-12%
NSc1nc(N)c2nc(-c3ccccc3)c(-c3ccccc3)nc2n1	3	?	16µM*	-19%	-11%
CC(C)CCN1CCC(N)=NC1=O	1	-2%	0%	1%	1%
COc1cc(NC(=O)c2nccnc2N)cc(C(=O)Nc2cccc(C(F)(F)F)c2)c1	1	?	2%	?	-28%
Nn1c(Nc2ccccc2)nc2sc3c(c2c1=O)CCC3	-3	2%	20µM*	28µM*[quencher]	3%
Cc1nc(C)c(-c2ccc(SCC(=O)Nc3cccc(Cl)c3)nn2)s1	.	.	.	.	-9%
COc1ccc(C(=O)NC2CC2)cc1OC1CCN(C(C)CSC)CC1 (centres undefined)	0	.	.	.	-21%
Cc1ccc(C(=O)Nc2nc(=O)n(C(=O)c3ccccc3C)s2)cc1	-9	?	14µM*	-23%	-12%
Cc1ccc(/C=C/C(=O)c2ccccc(=O)c2O)c(C)c1	-5	-4%	?	-10%	?
O=C(N/N=C/c1c[nH]c2ccccc12)c1sc2ccccc2c1Cl	-3	-3%	?	8.9µM*[quencher]	-1%
Cc1cc(C)c(CN2CCC(n3nccc3NC(=O)CCOc3ccccc3)CC2)cc1C	-2	.	.	.	-15%
